Screening data (PubChem BioAssay)
BJeLR viability: BJeLR cell viability loss; BJeLR (HRASV12) viability, CellTiter-Glo ATP luminescence, 48 h; inhibition, % (no concentration beside the values); 300,000 compounds, 0.17% hits; in the data active means inhibition above about 50%
VHR inh abs: blocks human VHR1 dual specificity phosphatase | P51452 | recombinant VHR phosphatase, pNPP absorbance | 290,000 compounds, 0.52% hits | AID 1654 | inhibition, % at 13.3 µM; in the data active means inhibition above about 50%
Target sequence (P51452 whole entry, looked up): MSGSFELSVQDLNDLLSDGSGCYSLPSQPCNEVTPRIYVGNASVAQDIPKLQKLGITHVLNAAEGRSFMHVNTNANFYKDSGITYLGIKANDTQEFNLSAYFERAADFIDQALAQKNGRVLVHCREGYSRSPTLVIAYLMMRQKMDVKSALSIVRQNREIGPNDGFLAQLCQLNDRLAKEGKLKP
MazEF act: activators of E. coli MazEF toxin-antitoxin RNase. P0AE70. activation, % at 20 µM. 350,000 compounds, 0.32% hits. AID 504720. FAM/BHQ RNA-DNA oligo cleavage fluorescence, 5 h; in the data active means activation above about 50%
Target sequence (P0AE70 whole entry, looked up): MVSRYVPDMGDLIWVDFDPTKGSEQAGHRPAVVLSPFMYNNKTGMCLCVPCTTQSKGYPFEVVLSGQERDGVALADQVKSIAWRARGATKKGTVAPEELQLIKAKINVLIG
PfHsp40 rescue: rescue of PfHsp40-mediated yeast toxicity | S. cerevisiae expressing PfHsp40, growth rescue, ATP luminescence | growth rescue, % at 12.5 µM | 340,000 compounds, 0.68% hits | AID 504582; in the data active means growth rescue above about 28%, passing the limit was not always enough;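 further: yeast W303a lacking pdr1 and pdr3 grown in galactose medium; growth measured after three days at 30 °C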
PrP UTR inh: inhibition of PrP 5' UTR reporter expression; 340,000 compounds, 0.35% hits; cell-based PrP 5' UTR mRNA reporter, plate reader; inhibition, % (test concentration not listed); in the data active means inhibition above about 52%; further: 0 = median of the neutral control wells
PrPC TRFRET: cell surface PrPC inhibition, primary TR-FRET screen | P04156 | TR-FRET read-out | inhibition, % at 13.8 µM | 370,000 compounds, 0.43% hits; in the data active means inhibition above about 24%; further: 0% = median of the test wells and 100% = reference compound wells
Active calls of the source: *; ? = inconclusive; nt = no result shown. This is a sample that favours compounds with a hit; in the whole collection about 2.1% have one here.

SMILES	BJeLR viability	VHR inh abs	MazEF act	PfHsp40 rescue	PrP UTR inh	PrPC TRFRET
O=C(NNC(=O)C1CC(=O)N(Cc2ccccc2)C1)c1ccc(Br)cc1 (stereo not drawn)	4	57*	-2	1	-11	2
CCOC(=O)C(CC)/C(C)=N\NC(=O)c1ccccc1O (stereo not drawn)	-6	-13	5	110*	20	-6
Cc1ccc(C(=O)C2=C(O)C(=O)N(Cc3cccnc3)C2c2cccc(Oc3ccccc3)c2)o1 (stereo not drawn)	3	-7	-5	nt	nt	44*
CCOc1cc(CNCc2cc(OC)cc(OC)c2)ccc1OC	3	51*	10	-2	-8	2
COc1ccc2c(COC(=O)CNC(=O)C34CC5CC(CC(C5)C3)C4)cc(=O)oc2c1	-7	51*	-4	5	-20	-5
COc1ccc(C(=O)N/C(=C/c2cccs2)C(=O)NCCCn2ccnc2)cc1OC	4	53*	-2	0	-9	3
O=c1c(-c2c(O)cc(O)c3c(=O)cc(-c4ccc(O)cc4)oc23)c(-c2ccc(O)cc2)oc2cc(O)cc(O)c12	nt	22	-6	105*	-8	-1
Cc1ccc(CNC(=O)CN2C(=O)NC(C)(c3ccc(Cl)cc3)C2=O)cc1 (stereo not drawn)	-21	6	-6	1	-9	7
N#CC(C#N)=Cc1ccc(-c2ccccc2)o1	8	-5	nt	nt	nt	nt
CCOc1ccc(CC(=O)Nc2nccs2)cc1OCC	3	6	1	38*	-20	-6
CC(=O)c1ccc(NC(=O)CSc2nc(C3CC3)nc3ccccc23)cc1	0	-14	26	-2	15	0
CC1Oc2ccccc2C=C1/C=N/Nc1ccc(C(=O)O)cc1 (stereo not drawn)	-5	21	2	342*	-90	20
COc1ccc(CNC(=O)c2sc(=O)n(Cc3cc(Cl)ccc3OC)c2C)cc1	nt	nt	nt	nt	nt	-5
Cc1cc(SCC(=O)OC/C(O)=C(\C#N)c2nc3ccccc3[nH]2)c(C)cc1Br	11	30	-10	-1	-39	-2
O=C(NNC(=O)c1cccc2ccccc12)c1ccc(-c2ccccc2)cc1	-1	0	22	0	-25	3
CC(=O)c1cccc(N/C=C\C(=O)c2ccc(C)cc2)c1	-3	-7	0	27*	-57	7
c1ccc(-c2nnsc2-c2ncc[nH]2)cc1	5	20	-1	2	-19	-4
CCOc1ccc(C)cc1-n1nc2ccccc2n1	1	33	1	-1	-12	-1
COC1C(OC(=O)c2ccc(C)[nH]2)C(O)C(Oc2ccc3c(O)c(NC(=O)c4ccc(O)c(CC=C(C)C)c4)c(=O)oc3c2Cl)OC1(C)C (stereo not drawn)	nt	28	55*	3	-4	2
CN(C1CCCCC1)S(=O)(=O)c1ccc(SCC(=O)C(C)(C)C)nc1	nt	nt	4	?	0	-5
O=C(CSc1ccccn1)Nc1ccc2ccccc2c1	-12	20	nt	nt	nt	nt
Cc1[nH]c2ccccc2c1/C=N/NC(=O)c1ccccc1	-7	-13	8	0	-19	-3
O=C(Nc1cccc([N+](=O)[O-])c1)Nc1ccc2c(c1)CCC2	1	18	84*	2	-39	-3
O=c1cc(CN2CCc3ccccc32)nc2sccn12	5	3	-4	-1	5	0
c1cc(Nc2cccc3nccnc23)c2nccnc2c1	-1	-19	51*	5	-38	-25
CCN(CC)c1ccc(C=Nc2ccc(C)cc2)c(O)c1	7	3	2	-1	-14	2
CCOCCOC(=O)c1[nH]c2c(c1C)C(=O)CC(c1cc(OC)c(OC)c(OC)c1)C2 (stereo not drawn)	5	10	4	0	-1	13
CCOC(=O)c1ccccc1NC(=O)CSc1ccc(-c2ccccn2)nn1	0	12	4	211*	-29	-1
Cc1cc(/C=C(\C#N)C(=O)NCc2ccccc2)cc(C)c1O	-12	52*	-2	0	-28	1
O=C(Nc1ccc(Cl)cc1)Nc1ccc(Cl)c(Cl)c1	nt	nt	3	nt	nt	8
